# From the supplement of paper PMC6555819
# What was measured:
# Assay in all cases: PBM binding z-score (relative to random genomic background probes); higher = stronger binding; sequences stand for … in GC…GCGATTGACAGCGTAGAATGAAGG
# [1] = test system: RARb homodimer (NR concentration 270 nM)
# Procedure, shortened: (§1)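 Regression normalization was applied to scanned fluorescence from custom Agilent 4×180K protein-binding microarrays. Before scanning, arrays were incubated 1 h with ligand-free nuclear receptor dimers, and binding was detected with antibodies against each partner (one per run). Binding z-scores use the random background probes as reference.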
# [2] = test system: RARg:RXRa (NR concentration 270 nM, RXRa partner concentration 90 nM)
# Procedure, shortened: as §1
# [3] = test system: RARg homodimer (NR concentration 270 nM)
# Procedure, shortened: as §1
# [4] = test system: RXRa DBDmut IVT, anti-RXR (DBD mutation: RXRa K156A/R161A, NR concentration 90 nM)
# Procedure, shortened: as §1
# [5] = test system: RXRa homodimer (NR concentration 180 nM)
# Procedure, shortened: as §1
# [6] = test system: THRa:RXRa (NR concentration 90 nM, RXRa partner concentration 90 nM)
# Procedure, shortened: as §1
# [7] = test system: THRa homodimer (NR concentration 90 nM)
# Procedure, shortened: as §1
# [8] = test system: VDR homodimer (NR concentration 270 nM)
# Procedure, shortened: as §1
Sequence,PBM binding z-score [1],PBM binding z-score [2],PBM binding z-score [3],PBM binding z-score [4],PBM binding z-score [5],PBM binding z-score [6],PBM binding z-score [7],PBM binding z-score [8]
ATATGTAGGTTAGCTGGGGTCATTCTGACTAGGC,3.66,3.88,2.79,2.08,5.12,5.12,3.04,5.3
CAAACTAGGTCAGCGGAAGGTCAAAGTCCGCATG,5.24,7.66,6.32,1.11,4.98,4.05,1.64,2.6
AGAATGAGGTTATTATGATCAGGGAATTGCGGTC,0.795,1.07,0.882,2.21,1.7,2.21,1.08,1.41
TCATATAAGTAAACAGGTGAAAGTCCGTAAGTTA,0.596,0.357,0.421,2.12,0.907,0.674,0.549,0.857
AGAATGAGGTTATACGTAGTTCAGGGAAGAAAGT,1.63,3.82,1.45,1.54,2.57,2.55,0.588,1.61
GGAACGAGGGAAAAGTTGATAGCATCTGTCGACG,-0.745,-0.112,0.0748,-0.319,-0.0103,-0.553,-1.15,-0.433
GCTTACGTGTCAAAGGTTATAGCATGAATAGAAT,1.28,3.21,1.5,0.885,4.41,1.81,-0.725,-0.00185
